Several values for one entry are separate records, joined by “and”; a condition that tells them apart may be missing. Equal values may be shown once. Results filed as inconclusive are left out. Some compounds were tested as several samples or in several runs, with calls that do not always agree. Activity calls are given as the source filed them. Unless noted, calls come from the whole dose curve; as a rule, active = well fitted curve in the direction sought with a large enough effect in the repeat runs; inconclusive = weak or mixed curves; inactive = no such curve, though single readings can be large; an effect the other way counts as inactive or inconclusive.
Legend:
[1] = qHTS assay to identify small molecule antagonists of the estrogen related receptor (ERR) signaling pathway from Tox21 library - cell viability counter screen (AID 1224834); note: nearly all actives have a fitted effect of over 30% in size; note: potency is the fitted concentration of half-maximal effect; for viability change, negative = cytotoxic: % is set by controls: 0 for no effect and ±100 for the full control effect
Summary of the method: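 ERR reporter cells, 2,000 per well, rested 6 h, then exposed to compound in DMSO for 17.5 hours at 37 C. Viability read as fluorescence after 30 min with CellTiter-Fluor.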

[2] = molecular target: Luciferin 4-monooxygenase (Photinus pyralis) (UniProt P08659); experiment: qHTS assay to identify small molecule inhibitors of firefly luciferase (AID 1224835); note: nearly all actives have a fitted effect of over 25% in size; note: potency is the fitted concentration of half-maximal effect
Summary of the method: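 Biochemical qHTS: compounds run as interplate titrations against purified firefly enzyme, with D-luciferin and ATP each at its KM concentration. Light output recorded by CCD imaging.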

[3] = qHTS assay to identify small molecule agonists of the constitutive androstane receptor (CAR) signaling pathway - cell viability counter screen (AID 1224836); note: nearly all actives have a fitted effect of over 45% in size; note: potency is the fitted concentration of half-maximal effect; for viability change, negative = cytotoxic: series mostly up to about 92 µM; % is set by controls: 0 for no effect and ±100 for the full control effect
Summary of the method: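 Compound titrations (15 concentrations) went onto HepG2-CYP2B6-hCAR cells 4 h after seeding, alongside PK11195 at a final 0.75 uM; a 23 h, 37 C/5% CO2 incubation preceded CellTiter-Fluor viability measurement.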

[4] = qHTS assay to identify small molecule antagonists of the constitutive androstane receptor (CAR) signaling pathway - cell viability counter screen (AID 1224837); note: nearly all actives have a fitted effect of over 45% in size; note: potency is the fitted concentration of half-maximal effect; for activity change, negative = cytotoxicity: series mostly up to about 92 µM; % is set by controls: 0 for no effect and ±100 for the full control effect
Summary of the method: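 HepG2 cells stably carrying hCAR and CYP2B6-2.2kb reporter, stimulated with 50 nM CITCO and compounds at 15 concentrations for 23 h at 37 C. Viability measured by CellTiter-Fluor fluorescence.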

[5] = qHTS RealTime-Glo MT Cell Viability Assay in HepG2 cells - 24 hour (AID 1224867); note: nearly all actives have a fitted effect of over 50% in size; note: potency is the fitted concentration of half-maximal effect; for activity change, negative = cytotoxicity: % is set by controls: 0 for no effect and ±100 for the full control effect
Summary of the method: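 HepG2 suspension premixed with RealTime-Glo reagents is plated at 600 cells per well and left 5 h at 37 C/5% CO2. Compounds in DMSO then go in, and bioluminescence reflecting viable cell number is recorded over 40 h.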

[6] = qHTS RealTime-Glo MT Cell Viability Assay in HEK293 cells - 32 hour (AID 1224868); note: nearly all actives have a fitted effect of over 50% in size; note: potency is the fitted concentration of half-maximal effect
Summary of the method: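 Reads taken at 0, 8, 16, 24, 32 and 40 h from the same wells. HEK293 cells (600/well) carried RealTime-Glo reagents from seeding, with compound added after a 5 h settle at 37 C.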

[7] = A CellTox Green Cytotoxicity Assay to monitor cytotoxicity in HepG2 cells - 40 hour (AID 1224879); note: nearly all actives have a fitted effect of over 40% in size; note: potency is the fitted concentration of half-maximal effect
Summary of the method: (§1)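 HepG2 cells, 600/well, preincubated 5 h with CellTox Green dye, then exposed to Tox21 compounds in DMSO at 37 C for up to 40 h. Dead-cell DNA fluorescence read at the indicated time point.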

[8] = A CellTox Green Cytotoxicity Assay to monitor cytotoxicity in HepG2 cells - 32 hour (AID 1224883); note: nearly all actives have a fitted effect of over 50% in size; note: potency is the fitted concentration of half-maximal effect
Summary of the method: as §1

[9] = qHTS assay to identify small molecule antagonists of the androgen receptor (AR) signaling pathway using the MDA cell line in the presence of 0.5 nM R1881 - cell viability counter screen (AID 1259242); note: % is set by controls: 0 for no effect and ±100 for the full control effect; nearly all actives have a fitted effect of over 45% in size
Summary of the method: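 MDA-kb2 cells (MMTV-luciferase, AR/GR responsive) were treated with compounds plus 0.5 nM R1881 (final) for 16 hr at 37C, 0% CO2. Viability was then read in the same wells as live-cell protease fluorescence (CellTiter-Fluor, 30 min).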

[10] = qHTS assay to identify small molecule agonists of the sonic hedgehog signaling (Shh) pathway - cell viability counter screen (AID 1259366); note: nearly all actives have a fitted effect of over 50% in size; note: potency is the fitted concentration of half-maximal effect
Summary of the method: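 Fluorescence from CellTiter-Fluor reports live cells in this counter screen. NIH/3T3-derived Gli1-Luc reporter cells receive test compounds for 24hr at 37C; reagent goes in at 23hr.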

[11] = qHTS assay to identify small molecule antagonists of the sonic hedgehog signaling (Shh) pathway - cell viability counter screen (AID 1259367); note: nearly all actives have a fitted effect of over 55% in size; note: potency is the fitted concentration of half-maximal effect
Summary of the method: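 Seed 3T3 Gli1-Luc cells at 2,000 per well; incubate 4 hr; add compound in DMSO, then conditioned medium; incubate at 37C with 5% CO2; add CellTiter-Fluor after 23 hr; read fluorescence 1 hr later.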

[12] = molecular target: Estrogen receptor (Homo sapiens) (UniProt P03372); experiment: qHTS assay to identify small molecule agonists of the estrogen receptor alpha (ER-alpha) signaling pathway in the presence of an antagonist (AID 1259383; calls by dose curve; note: top concentration of the series differs between compounds; % is set by controls: 0 for no effect and ±100 for the full control effect; nearly all actives have a fitted effect of over 15% in size)
Summary of the method: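 VM7Luc4E2 cells express endogenous full-length ER-alpha with an ERE-luciferase reporter and were hormone-deprived for 5 days. Compounds at 15 concentrations were added with 10.0nM ICI-182,780 for 22hr at 37C. Luminescence was read with ONE-Glo.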

[13] = qHTS assay to identify small molecule antagonists of the TGF-beta/Smad signaling pathway - cell viability counter screen (AID 1346824)
Summary of the method: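 SBE-bla HEK 293T cells, incubated overnight, then compound plus 0.25 ng/mL TGF-beta1 (stock added) for 5 hr at 37 C. Viability was read in the same wells by CellTiter-Glo luminescence after 30 min at room temperature.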

[14] = qHTS assay to identify small molecule agonists of the TGF-beta/Smad signaling pathway - cell viability counter screen (AID 1346829); note: top concentration of the series differs between compounds; % is set by controls: 0 for no effect and ±100 for the full control effect; nearly all actives have a fitted effect of over 45% in size
Summary of the method: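 Same-well cytotoxicity: CellTiter-Glo added after the 2 hr room-temperature beta-lactamase substrate step, luminescence measured 30 min later; cells had 5 hr of compound at 37 C.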

[15] = molecular target: Cytochrome P450 2C19 (Homo sapiens) (UniProt P33261); experiment: Cytochrome P450 Family 2 Subfamily C Member 19 (CYP2C19) small molecule antagonists: luciferase reporter qHTS assay (AID 1671197); note: potency is the fitted concentration of half-maximal effect; nearly all actives have a fitted effect of over 65% in size
Summary of the method: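 Quantitative high-throughput screen of the Tox21 library using CYP2C19 with proluciferin substrate. Reaction: NADPH regeneration, 37C, 1 h, after 10 min compound preincubation at room temperature. Readout: luminescence.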

[16] = molecular target: Retinoic acid receptor RXR-alpha (Homo sapiens) (UniProt P19793); experiment: qHTS assay to identify small molecule agonists of the RXR signaling pathway (AID 1159527; calls by dose curve; note: % is set by controls: 0 for no effect and ±100 for the full control effect; nearly all actives have a fitted effect of over 35% in size)
Summary of the method: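 Beta-lactamase reporter assay, agonist format. Engineered HEK 293T line, charcoal-stripped FBS at 2%, overnight (16 hr) exposure, fluorescence at 460 and 530 nm after 405 nm excitation.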

[17] = molecular target: Nuclear receptor subfamily 1 group I member 2 (Homo sapiens) (UniProt O75469); experiment: Human pregnane X receptor (PXR) small molecule agonists, qHTS assay (AID 1346982); note: nearly all actives have a fitted effect of over 35% in size; note: potency is the fitted concentration of half-maximal effect
Summary of the method: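 PXR-Luc HepG2 reporter cells (CYP3A4-driven luciferase) in 5% charcoal-stripped FBS medium, plated 5 h before compound addition, then treated 24 h at 37C. Luciferase read by ONE-Glo luminescence after 30 min at room temperature.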

[18] = molecular target: Cytochrome P450 2C9 (Homo sapiens) (UniProt P11712); experiment: Cytochrome P450 Family 2 Subfamily C Member 9 (CYP2C9) small molecule antagonists: luciferase reporter qHTS assay (AID 1671198); note: nearly all actives have a fitted effect of over 50% in size; note: potency is the fitted concentration of half-maximal effect
Summary of the method: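 P450-Glo proluciferin substrate with CYP2C9 enzyme; 10 min RT preincubation, then NADPH regeneration 1 h at 37C; luciferin detection reagent 20 min RT, luminescence in relative luminescence units.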

[19] = A CellTox Green Cytotoxicity Assay to monitor cytotoxicity in HepG2 cells - 24 hour (AID 1224878); note: nearly all actives have a fitted effect of over 45% in size; note: potency is the fitted concentration of half-maximal effect
Summary of the method: as §1

[20] = qHTS assay for small molecule agonists of the p53 signaling pathway (AID 651631; calls by dose curve; note: nearly all actives have a fitted effect of over 15% in size; note: potency is the fitted concentration of half-maximal effect)
Summary of the method: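 Quantitative high-throughput format: 4,000 p53RE-bla HCT-116 cells/well, 5 h pre-incubation, 16 h compound exposure at 37 °C, 2 h room-temperature substrate step, fluorescence intensity measured.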

Estrogen receptor (Homo sapiens), sequence (P03372 whole entry, looked up): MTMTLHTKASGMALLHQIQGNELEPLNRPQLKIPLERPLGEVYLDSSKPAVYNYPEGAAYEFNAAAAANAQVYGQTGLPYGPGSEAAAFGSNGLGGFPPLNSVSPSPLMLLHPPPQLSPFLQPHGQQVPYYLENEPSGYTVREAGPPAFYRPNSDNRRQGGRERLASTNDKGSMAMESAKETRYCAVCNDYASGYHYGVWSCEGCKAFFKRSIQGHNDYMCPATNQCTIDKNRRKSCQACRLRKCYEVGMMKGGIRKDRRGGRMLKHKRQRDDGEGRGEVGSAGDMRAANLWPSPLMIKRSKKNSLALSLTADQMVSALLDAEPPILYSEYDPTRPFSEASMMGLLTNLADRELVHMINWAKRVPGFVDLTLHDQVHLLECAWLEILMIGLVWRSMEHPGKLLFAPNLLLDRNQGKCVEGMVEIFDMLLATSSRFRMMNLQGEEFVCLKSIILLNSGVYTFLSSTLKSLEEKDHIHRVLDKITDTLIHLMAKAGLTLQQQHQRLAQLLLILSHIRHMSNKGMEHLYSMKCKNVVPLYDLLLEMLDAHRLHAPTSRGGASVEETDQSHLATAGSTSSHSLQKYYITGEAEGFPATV
Luciferin 4-monooxygenase (Photinus pyralis), sequence (P08659 whole entry, looked up): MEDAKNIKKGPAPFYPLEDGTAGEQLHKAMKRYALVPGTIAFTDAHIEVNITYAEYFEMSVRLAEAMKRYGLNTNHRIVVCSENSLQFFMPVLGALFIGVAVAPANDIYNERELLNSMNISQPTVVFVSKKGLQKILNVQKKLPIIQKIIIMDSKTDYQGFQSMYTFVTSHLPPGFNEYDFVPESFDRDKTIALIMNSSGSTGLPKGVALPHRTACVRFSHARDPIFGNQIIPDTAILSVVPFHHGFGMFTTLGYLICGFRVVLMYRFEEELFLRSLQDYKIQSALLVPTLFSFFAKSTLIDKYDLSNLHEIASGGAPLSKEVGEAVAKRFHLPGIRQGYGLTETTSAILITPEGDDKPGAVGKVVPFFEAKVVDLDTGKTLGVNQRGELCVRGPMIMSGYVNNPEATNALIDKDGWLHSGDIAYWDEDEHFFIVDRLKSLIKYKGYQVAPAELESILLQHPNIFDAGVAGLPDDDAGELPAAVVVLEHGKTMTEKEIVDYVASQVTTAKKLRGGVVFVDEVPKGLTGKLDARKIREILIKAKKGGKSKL
Retinoic acid receptor RXR-alpha (Homo sapiens), sequence (P19793 whole entry, looked up): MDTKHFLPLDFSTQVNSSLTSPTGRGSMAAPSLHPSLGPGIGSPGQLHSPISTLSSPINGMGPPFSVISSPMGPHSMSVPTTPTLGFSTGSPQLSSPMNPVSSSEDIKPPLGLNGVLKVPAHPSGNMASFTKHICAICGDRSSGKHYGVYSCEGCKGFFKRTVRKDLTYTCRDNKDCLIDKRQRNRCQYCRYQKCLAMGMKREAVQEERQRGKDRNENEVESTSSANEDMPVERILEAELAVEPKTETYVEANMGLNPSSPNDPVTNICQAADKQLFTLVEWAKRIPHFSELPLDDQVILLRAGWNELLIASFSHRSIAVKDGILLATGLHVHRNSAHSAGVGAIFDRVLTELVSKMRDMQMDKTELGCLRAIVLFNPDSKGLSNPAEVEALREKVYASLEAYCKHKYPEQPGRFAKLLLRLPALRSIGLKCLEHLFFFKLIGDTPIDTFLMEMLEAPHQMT
Cytochrome P450 2C19 (Homo sapiens), sequence (P33261 whole entry, looked up): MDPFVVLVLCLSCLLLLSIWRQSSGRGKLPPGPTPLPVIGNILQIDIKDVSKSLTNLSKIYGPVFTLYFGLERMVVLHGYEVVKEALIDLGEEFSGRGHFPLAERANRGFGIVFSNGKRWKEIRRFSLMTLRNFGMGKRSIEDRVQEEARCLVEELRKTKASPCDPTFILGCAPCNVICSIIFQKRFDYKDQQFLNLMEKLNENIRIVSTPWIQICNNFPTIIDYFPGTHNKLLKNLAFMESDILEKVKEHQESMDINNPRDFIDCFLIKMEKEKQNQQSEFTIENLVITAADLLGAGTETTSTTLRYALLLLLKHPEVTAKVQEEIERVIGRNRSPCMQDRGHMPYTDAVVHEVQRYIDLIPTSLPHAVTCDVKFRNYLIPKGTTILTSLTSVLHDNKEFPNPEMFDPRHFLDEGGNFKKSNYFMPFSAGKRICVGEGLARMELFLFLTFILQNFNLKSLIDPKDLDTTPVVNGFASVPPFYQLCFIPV
Nuclear receptor subfamily 1 group I member 2 (Homo sapiens), sequence (O75469 whole entry, looked up): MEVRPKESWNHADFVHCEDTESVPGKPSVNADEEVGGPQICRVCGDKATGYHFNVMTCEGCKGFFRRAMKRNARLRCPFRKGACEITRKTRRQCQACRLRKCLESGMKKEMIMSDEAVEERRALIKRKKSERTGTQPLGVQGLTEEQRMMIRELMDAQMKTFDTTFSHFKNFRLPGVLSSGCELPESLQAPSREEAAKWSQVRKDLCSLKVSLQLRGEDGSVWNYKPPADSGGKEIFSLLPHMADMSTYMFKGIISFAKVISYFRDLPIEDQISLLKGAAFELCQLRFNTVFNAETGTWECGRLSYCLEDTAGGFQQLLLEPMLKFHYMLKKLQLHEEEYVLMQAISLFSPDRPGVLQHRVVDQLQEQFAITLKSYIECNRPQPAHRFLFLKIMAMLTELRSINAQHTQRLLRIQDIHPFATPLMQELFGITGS
Cytochrome P450 2C9 (Homo sapiens), sequence (P11712 whole entry, looked up): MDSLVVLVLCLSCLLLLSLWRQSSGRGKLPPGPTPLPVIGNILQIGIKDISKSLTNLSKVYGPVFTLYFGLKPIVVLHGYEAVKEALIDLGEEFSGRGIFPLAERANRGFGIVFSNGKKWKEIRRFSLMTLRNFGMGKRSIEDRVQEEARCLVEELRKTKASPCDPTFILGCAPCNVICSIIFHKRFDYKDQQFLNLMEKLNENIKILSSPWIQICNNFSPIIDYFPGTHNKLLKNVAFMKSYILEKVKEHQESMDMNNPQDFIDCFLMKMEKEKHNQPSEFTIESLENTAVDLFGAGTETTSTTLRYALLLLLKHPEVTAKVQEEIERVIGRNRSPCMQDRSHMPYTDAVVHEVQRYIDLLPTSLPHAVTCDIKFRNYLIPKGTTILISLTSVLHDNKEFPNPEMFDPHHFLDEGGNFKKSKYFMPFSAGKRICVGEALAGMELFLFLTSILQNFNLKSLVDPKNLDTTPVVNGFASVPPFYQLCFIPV

O=[N+]([O-])c1c(Cl)c(Cl)cc(Cl)c1Cl
inactive: Potency [1] | Potency [2] | Potency [3] | Potency [4] | Potency [5] | Potency [6] | Potency [9] | Potency [10] | Potency [11] | outcome [12] | Potency [13] | outcome [14]
active: Potency [7] 54.9 µM | Potency [8] 54.9 µM | Potency [15] 71 µM

CCC(C)=O
inactive: Potency [16]

ClC(Cl)=C(c1ccc(Cl)cc1)c1ccccc1Cl
active: Potency [17] 30.6 µM | Potency [15] 6.33 µM | Potency [18] 25.2 µM
inactive: Potency [1] | Potency [2] | Potency [3] | Potency [4] | Potency [5] | Potency [9] | Potency [10] | Potency [11] | outcome [12] | Potency [13] | outcome [14]

Cc1cc(C)c(C(=O)P(=O)(c2ccccc2)c2ccccc2)c(C)c1
inactive: Potency [2] | Potency [9] | outcome [12] | Potency [13]
active: Potency [6] 49 µM | Potency [10] 61.1 µM | Potency [11] 54.5 µM | Potency [17] 9.69 µM | Potency [15] 6.33 µM | Potency [18] 15.9 µM

CC1COC(Cn2cncn2)(c2ccc(Oc3ccc(Cl)cc3)cc2Cl)O1 (centres undefined)
active: Potency [1] 27.3 µM | Potency [6] 19.5 µM | Potency [17] 61.1 µM | Potency [15] 0.0502 µM | Potency [18] 1.12 µM
inactive: Potency [2] | Potency [19] | Potency [10] | Potency [11] | outcome [12] | outcome [14]

CCCCC(CC)COC(=O)c1ccc(C(=O)OCC(CC)CCCC)cc1 (centres undefined)
inactive: Potency [16]

CC(c1ccccc1)(c1ccc(O)cc1)c1ccc(O)cc1
inactive: Potency [2] | Potency [3] | Potency [4] | Potency [5] | Potency [9] | outcome [12] | Potency [13] | outcome [14]
active: Potency [1] 61.1 µM | Potency [6] 43.6 µM | Potency [19] 43.6 µM | Potency [7] 38.9 µM | Potency [8] 43.6 µM | Potency [10] 68.6 µM | Potency [17] 17.2 µM | Potency [15] 8.94 µM | Potency [18] 8.94 µM

Cc1ccc2nc3sc(=O)sc3nc2c1
inactive: viability change, negative = cytotoxic [1] -9.38% [at 19 µM] | viability change, negative = cytotoxic [3] 1.63% [at 19 µM] | activity change, negative = cytotoxicity [4] 11.8% [at 19 µM] | activity change, negative = cytotoxicity [5] -4.88% [at 15.8 µM] | activity change, negative = cytotoxic [6] 8.73% [at 15.8 µM] | cytotoxicity [19] -2.5% [at 15.8 µM] | cytotoxicity increase [7] -2.41% [at 15.8 µM] | cytotoxicity increase [8] -5.02% [at 15.8 µM] | viability change, negative = cytotoxic [9] -14.8% [at 19 µM] | viability change, negative = cytotoxic [10] -7.48% [at 19 µM] | activation [12] -0.0346% [at 19 µM] | viability change, negative = cytotoxic [13] 2.33% [at 15.8 µM] | activity change, negative = cytotoxicity [14] 17% [at 15.8 µM] | activation [17] 20.6% [at 19 µM]
active: Potency [15] 16.9 µM

Cc1cc(C(C)(C)c2ccc(O)c(C)c2)ccc1O
active: Potency [20] 13 µM | Potency [1] 51.9 µM | Potency [6] 23.4 µM | Potency [10] 58.2 µM | Potency [11] 46.2 µM | Potency [17] 58.2 µM | Potency [15] 2.14 µM | Potency [18] 5.37 µM
inactive: Potency [2] | Potency [5] | Potency [13] | outcome [14]

CCc1cccc(CC)c1N
inactive: Potency [20] | Potency [16]

N#Cc1cc([N+](=O)[O-])ccc1N
inactive: Potency [2] | Potency [5] | Potency [6] | Potency [19] | Potency [7] | Potency [8] | Potency [9] | outcome [12] | outcome [14] | Potency [17] | Potency [18]

Cc1ccc(N(SC(F)(Cl)Cl)S(=O)(=O)N(C)C)cc1
active: Potency [20] 6.11 µM | Potency [1] 30.6 µM | Potency [2] 44.8 µM | Potency [3] 30.6 µM | Potency [4] 24.3 µM | Potency [5] 11 µM | Potency [6] 5.49 µM | Potency [19] 11 µM | Potency [7] 6.92 µM | Potency [8] 6.92 µM | Potency [10] 4.86 µM | Potency [11] 17.2 µM | Potency [15] 10 µM | Potency [18] 5.64 µM
inactive: Potency [13] | outcome [14] | Potency [17]

O=C(c1ccc(Cl)cc1)c1ccc(Cl)cc1
inactive: Potency [16]

CCCCC(CC)COC(=O)CCCCC(=O)OCC(CC)CCCC (centres undefined)
inactive: Potency [20] | Potency [16]

COCCOC(=O)c1ccccc1C(=O)OCCOC
inactive: Potency [20] | Potency [16]

ClC1=C(Cl)[C@]2(Cl)[C@@H]3[C@@H](Cl)[C@H]4O[C@H]4[C@@H]3C1(Cl)C2(Cl)Cl
active: Potency [17] 30.6 µM | Potency [18] 39.9 µM
inactive: Potency [2] | Potency [3] | Potency [4] | Potency [9] | Potency [10] | Potency [11] | outcome [12] | Potency [13] | outcome [14]

CCOC(=O)C(O)(c1ccc(Cl)cc1)c1ccc(Cl)cc1
27.6 µM (active) and inactive: Potency [17]
active: Potency [20] 27.6 µM | Potency [1] 49.1 µM | Potency [6] 22.1 µM | Potency [15] 453 nM and 317 nM | Potency [18] 10.1 µM and 7.96 µM
inactive and 43.6 µM (active): Potency [7] | Potency [8]
inactive and 38.9 µM (active): Potency [19]
inactive: Potency [2] | Potency [3] | Potency [4] | Potency [5] | Potency [9] | outcome [12] | Potency [13] | outcome [14]

— PubChem BioAssay (Tox21)
